Source: PubChem BioAssay
Calls of active or inactive are those of the source.

Key:
[1] = binders of probe aFSTL3 on microarray, primary screen, stem cell growth factor project, biochemical, small-molecule microarray, fluorescence 635/667 (AID 1064); conditions: higher = more signal;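 further: measures binding of the biotinylated anti-FSTL3 antibody to printed compounds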
[2] = binders from COS7 lysate, DM2A8 probe, primary screen, torsin A project, cell lysate, small-molecule microarray, fluorescence 635/667 (AID 1065); conditions: higher = more signal, COS7 lysate expressing mutant human TOR1A
[3] = binders of probe aFGF2 on microarray, primary screen, stem cell growth factor project, biochemical, small-molecule microarray, fluorescence 635/667 (AID 1067); conditions: higher = more signal;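 further: measures binding of biotinylated aFGF2 protein to printed compounds on slides; z-score merges feature fluorescence and signal-to-noise across triplicate slides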
[4] = binders of probe aFGF10 on microarray, primary screen, stem cell growth factor project, biochemical, small-molecule microarray, fluorescence 635/667 (AID 1071); conditions: higher = more signal;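 further: score merges 667 nm spot intensity and signal to noise from triplicate slides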
[5] = target: Neurogenic locus notch homolog protein 2 (Homo sapiens) (UniProt Q04721); test: Notch2 binders on small-molecule microarrays, primary screen, biochemical, small-molecule microarray, 635 nm fluorescence, stem cell growth factors (AID 1073); conditions: Notch2 binding, higher = more signal
[6] = target: Pro-neuregulin-1, membrane-bound isoform (Homo sapiens) (UniProt Q02297); test: NRG1 binders on small-molecule microarrays, primary screen, psychiatric disease protein project, biochemical, small-molecule microarray, fluorescence 635/667 (AID 1075); conditions: NRG1 binding, 635 nm fluorescence, higher = more signal;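 further: score combines 667 nm spot fluorescence with signal to noise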
[7] = system: Neuregulin-1 EGF-like domain; test: binders of neuregulin-1 EGF-like domain, primary screen, biochemical, small-molecule microarray, 635 nm fluorescence (AID 1081); conditions: small-molecule microarray binding, higher = more signal;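 further: binding of the protein to compounds printed on small-molecule microarray slides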
[8] = FRG1 promoter luciferase signal modulators, primary screen, FRG1 inhibition for FSHD, cell-based, C2C12 myotubes, firefly/Renilla luciferase, luminescence (AID 1084); conditions: higher = more signal, called active from +8 up or from −8 down
[9] = binders of probe aFST on microarray, primary screen, stem cell growth factor project, biochemical, small-molecule microarray, fluorescence 635/667 (AID 1086); conditions: higher = more signal;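 further: score merges 667 nm fluorescence with signal-to-noise of each printed compound spot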
[10] = binders of probe aHhip on microarray, primary screen, stem cell growth factor project, biochemical, small-molecule microarray, fluorescence 635/667 (AID 1087); conditions: higher = more signal;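 further: score merges spot fluorescence at 667nm with spot signal to noise ratio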
[11] = system: PRMT1 (protein arginine N-methyltransferase 1); test: PRMT1 binders on small-molecule microarrays, primary screen, biochemical, small-molecule microarray, 635 nm fluorescence (AID 1088); conditions: small-molecule microarray binding, higher = more signal;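 further: binding of Prmt1 protein to compounds spotted on small-molecule microarray slides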
[12] = yeast growth modulation, basal conditions, primary screen, YJM789 clinical isolate, OD600, 24 h (AID 1089);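 further: growth of clinical yeast isolate S. cerevisiae YJM 789 seeded 1000 cells per well; test concentration not given here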; conditions: S. cerevisiae YJM789 growth, higher = more signal, called active from +8 up or from −8 down
[13] = fission yeast growth modulation, primary screen, strain 972, OD600, 24 h, no modulator (AID 1090);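 further: basal condition with compound alone and no growth modifier present; test concentration not given here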; conditions: S. pombe 972 growth, higher = more signal, called active from +8 up or from −8 down
[14] = S. cerevisiae growth modulation with rapamycin, primary screen, strain BY4716, OD600, 96 h (AID 1091); conditions: higher = more signal, called active from +8 up or from −8 down; further: test concentration not given here
[15] = target: Torsin-1A-interacting protein 2 (Homo sapiens) (UniProt Q8NFQ8); test: LULL1 binders on small-molecule microarray, primary screen, cell lysate, human LULL1 lysate, 635/667 nm fluorescence (AID 1092); conditions: hLULL1 lysate binding, 635 nm fluorescence, higher = more signal;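 further: probe is lysate of COS7 cells overexpressing human LULL1; score merges per-feature 667 nm fluorescence with signal-to-noise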
[16] = E. coli growth modulation, two-sided OD650, primary screen, E. coli filamentation project, strain DRC41, 24 h (AID 1093); conditions: OD650, 24 h, higher = more signal, called active from +8 up or from −8 down;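 further: MC1000 strain lacking acrAB efflux and sulA so SOS filamentation is blocked; test concentration not given here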
[17] = small-molecule microarray binders of probe aLefty2, primary screen, biochemical, biotinylated probe, 635/667 nm fluorescence (AID 1094); conditions: higher = more signal;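 further: score merges spot fluorescence near 667 nm with spot signal-to-noise ratio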
[18] = system: Noggin (protein binding on small-molecule microarray); test: Noggin binders on small-molecule microarray, primary screen, biochemical, 635/667 nm fluorescence (AID 1095); conditions: 635 nm fluorescence, higher = more signal;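 further: score merges 667 nm feature fluorescence with signal to noise over triplicate slides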
[19] = target: Neurogenic locus notch homolog protein 3 (Homo sapiens) (UniProt Q9UM47); test: NOTCH3 binders on small-molecule microarray, primary screen, biochemical, 635/667 nm fluorescence (AID 1096); conditions: NOTCH3 binding, 635 nm fluorescence, higher = more signal
[20] = small-molecule microarray binders of probe aEGFR, primary screen, biochemical, biotinylated probe, 635/667 nm fluorescence (AID 1097); conditions: higher = more signal;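 further: probe is a biotinylated anti-EGFR antibody binding compounds printed on slides; score combines fluorescence near 667 nm and signal to noise of each spot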

Neurogenic locus notch homolog protein 2 (Homo sapiens), sequence (Q04721 whole entry, looked up, canonical isoform): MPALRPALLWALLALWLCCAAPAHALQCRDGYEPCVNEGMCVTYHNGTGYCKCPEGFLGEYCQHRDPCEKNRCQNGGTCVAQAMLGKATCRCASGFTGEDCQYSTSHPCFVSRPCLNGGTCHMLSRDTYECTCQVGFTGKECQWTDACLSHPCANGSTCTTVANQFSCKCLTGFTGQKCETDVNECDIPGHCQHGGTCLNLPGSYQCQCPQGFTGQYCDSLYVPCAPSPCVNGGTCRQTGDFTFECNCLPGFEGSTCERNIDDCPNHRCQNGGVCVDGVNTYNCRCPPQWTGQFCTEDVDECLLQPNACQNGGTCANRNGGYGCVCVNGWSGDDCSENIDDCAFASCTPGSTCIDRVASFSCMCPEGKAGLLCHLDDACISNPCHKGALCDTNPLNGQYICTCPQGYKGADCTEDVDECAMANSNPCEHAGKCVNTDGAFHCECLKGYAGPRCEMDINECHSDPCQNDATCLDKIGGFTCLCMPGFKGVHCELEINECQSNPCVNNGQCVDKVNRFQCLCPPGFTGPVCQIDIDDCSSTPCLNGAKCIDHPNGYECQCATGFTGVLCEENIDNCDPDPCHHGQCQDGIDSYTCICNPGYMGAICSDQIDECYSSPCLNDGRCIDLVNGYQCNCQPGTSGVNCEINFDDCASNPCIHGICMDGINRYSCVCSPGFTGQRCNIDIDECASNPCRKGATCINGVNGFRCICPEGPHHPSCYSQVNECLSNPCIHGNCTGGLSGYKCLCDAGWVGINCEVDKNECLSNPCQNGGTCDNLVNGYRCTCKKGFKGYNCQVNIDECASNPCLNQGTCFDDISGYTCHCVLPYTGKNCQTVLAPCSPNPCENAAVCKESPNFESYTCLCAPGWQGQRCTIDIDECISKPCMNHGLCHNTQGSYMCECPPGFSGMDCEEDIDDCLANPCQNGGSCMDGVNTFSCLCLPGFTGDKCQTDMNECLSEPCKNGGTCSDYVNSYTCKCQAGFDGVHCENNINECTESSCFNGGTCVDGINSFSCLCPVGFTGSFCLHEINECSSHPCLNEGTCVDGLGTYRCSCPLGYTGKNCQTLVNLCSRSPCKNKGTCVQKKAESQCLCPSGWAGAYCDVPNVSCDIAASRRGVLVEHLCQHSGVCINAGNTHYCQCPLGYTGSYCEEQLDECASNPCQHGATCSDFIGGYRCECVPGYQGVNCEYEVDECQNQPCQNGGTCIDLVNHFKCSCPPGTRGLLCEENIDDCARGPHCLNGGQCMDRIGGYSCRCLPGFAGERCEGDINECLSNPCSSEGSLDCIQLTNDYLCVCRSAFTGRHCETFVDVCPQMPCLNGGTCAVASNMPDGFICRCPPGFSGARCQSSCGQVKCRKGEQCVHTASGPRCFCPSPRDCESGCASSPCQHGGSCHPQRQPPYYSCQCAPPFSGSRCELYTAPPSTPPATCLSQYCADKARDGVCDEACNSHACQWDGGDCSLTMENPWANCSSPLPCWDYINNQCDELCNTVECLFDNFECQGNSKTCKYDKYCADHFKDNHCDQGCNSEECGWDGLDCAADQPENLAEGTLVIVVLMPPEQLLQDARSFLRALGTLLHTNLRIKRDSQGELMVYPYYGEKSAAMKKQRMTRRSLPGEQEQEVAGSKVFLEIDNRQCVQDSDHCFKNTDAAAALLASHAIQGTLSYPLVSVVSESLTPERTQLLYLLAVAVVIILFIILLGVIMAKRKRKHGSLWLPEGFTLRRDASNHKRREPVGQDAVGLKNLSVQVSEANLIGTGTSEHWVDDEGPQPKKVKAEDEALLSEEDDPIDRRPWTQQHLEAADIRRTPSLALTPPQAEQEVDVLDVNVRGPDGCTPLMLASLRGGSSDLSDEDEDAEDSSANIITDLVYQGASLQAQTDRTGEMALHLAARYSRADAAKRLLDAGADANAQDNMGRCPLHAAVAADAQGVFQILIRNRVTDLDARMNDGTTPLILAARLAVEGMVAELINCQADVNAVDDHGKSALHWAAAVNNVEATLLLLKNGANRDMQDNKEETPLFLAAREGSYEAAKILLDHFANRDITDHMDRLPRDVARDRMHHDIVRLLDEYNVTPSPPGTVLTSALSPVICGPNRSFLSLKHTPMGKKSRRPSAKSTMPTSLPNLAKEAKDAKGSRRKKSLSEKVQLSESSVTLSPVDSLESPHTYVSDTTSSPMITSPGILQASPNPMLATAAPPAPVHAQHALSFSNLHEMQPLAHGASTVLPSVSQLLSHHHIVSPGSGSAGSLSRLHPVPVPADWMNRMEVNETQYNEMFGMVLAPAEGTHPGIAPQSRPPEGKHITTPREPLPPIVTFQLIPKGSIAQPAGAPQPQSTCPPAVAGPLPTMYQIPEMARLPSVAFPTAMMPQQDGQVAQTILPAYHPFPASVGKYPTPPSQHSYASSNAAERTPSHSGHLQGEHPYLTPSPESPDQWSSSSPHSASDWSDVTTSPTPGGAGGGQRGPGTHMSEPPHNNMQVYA
Pro-neuregulin-1, membrane-bound isoform (Homo sapiens), sequence (Q02297 whole entry, looked up, the tested form may be a part, canonical isoform): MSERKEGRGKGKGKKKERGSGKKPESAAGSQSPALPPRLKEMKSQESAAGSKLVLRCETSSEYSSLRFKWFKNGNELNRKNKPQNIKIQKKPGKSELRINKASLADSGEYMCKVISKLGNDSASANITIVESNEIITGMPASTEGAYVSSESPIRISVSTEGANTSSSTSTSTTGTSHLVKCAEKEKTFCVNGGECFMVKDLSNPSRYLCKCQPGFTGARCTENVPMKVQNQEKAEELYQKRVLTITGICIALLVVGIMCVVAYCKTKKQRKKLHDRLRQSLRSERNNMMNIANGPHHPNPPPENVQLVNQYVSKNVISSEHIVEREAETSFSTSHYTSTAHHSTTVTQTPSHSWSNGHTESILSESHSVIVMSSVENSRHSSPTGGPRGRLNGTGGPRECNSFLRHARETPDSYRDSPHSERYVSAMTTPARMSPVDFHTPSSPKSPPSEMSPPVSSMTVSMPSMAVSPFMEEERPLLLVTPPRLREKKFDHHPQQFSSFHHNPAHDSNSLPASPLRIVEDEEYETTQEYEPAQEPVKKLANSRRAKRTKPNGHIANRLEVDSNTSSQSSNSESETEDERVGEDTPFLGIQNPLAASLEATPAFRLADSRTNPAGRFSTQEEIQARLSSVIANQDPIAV
Torsin-1A-interacting protein 2 (Homo sapiens), sequence (Q8NFQ8 whole entry, looked up): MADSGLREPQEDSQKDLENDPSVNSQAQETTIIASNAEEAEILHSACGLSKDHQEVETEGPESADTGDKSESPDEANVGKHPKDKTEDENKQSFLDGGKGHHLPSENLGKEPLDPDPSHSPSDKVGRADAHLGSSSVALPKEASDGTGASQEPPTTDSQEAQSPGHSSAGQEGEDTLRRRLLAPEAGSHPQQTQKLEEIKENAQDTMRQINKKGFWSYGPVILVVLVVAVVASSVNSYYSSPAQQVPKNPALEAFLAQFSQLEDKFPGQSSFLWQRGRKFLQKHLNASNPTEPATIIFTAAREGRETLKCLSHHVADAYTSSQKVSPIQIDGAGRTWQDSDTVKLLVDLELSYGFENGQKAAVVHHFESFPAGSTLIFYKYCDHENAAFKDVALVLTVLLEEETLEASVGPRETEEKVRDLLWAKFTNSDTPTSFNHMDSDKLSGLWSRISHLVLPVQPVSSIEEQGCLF

SMILES	composite z-score [1]	composite z-score [2]	composite z-score [3]	composite z-score [4]	composite z-score [5]	composite z-score [6]	composite z-score [7]	z-score [8]	composite z-score [9]	composite z-score [10]	composite z-score [11]	z-score [12]	z-score [13]	z-score [14]	composite z-score [15]	z-score [16]	composite z-score [17]	composite z-score [18]	composite z-score [19]	composite z-score [20]
CCCCCN1CC=CC23O[C@@H]4/C=C\CCC(C)OC(=O)C4[C@H]2C(=O)N(CCCCCO)[C@@H]3C1=O (stereo not given in full)	-0.0551	0.698	-0.0871	-0.524	-0.862	0.948	-0.69	0.312 (inactive)	-0.467	0.344	-0.103	-1.46 (inactive)	-0.773 (inactive)	-1.39 (inactive)	-1.94	2.19 (inactive)	-0.0491	-0.0687	0.0156	-0.149
COc1ccc([Si](C)(C)[C@H]2[C@H](CC(=O)N(CCO)Cc3ccccc3)O[C@@]3(C(=O)N(Cc4cccc(N5CCC5=O)c4)c4ccccc43)[C@@H]2C)cc1	0.0204	0.906	-0.131	0.55	0.629	1.18	1.07	-1.55 (inactive)	-0.194	-0.13	1.39	-0.763 (inactive)	-0.509 (inactive)	1.16 (inactive)	1.64	2.57 (inactive)	-0.0188	0.847	0.976	-0.0334
COC(=O)[C@@]1(Cc2ccccc2)N=C(c2ccc(OCCCO)cc2)O[C@H]1c1ccccc1N=[N+]=[N-]	0.454	2.86	-0.0667	0.123	0.784	0.657	1.33	3.69 (inactive)	0.0183	-0.201	1.49	0.288 (inactive)	-2.2 (inactive)	5.8 (inactive)	1.35	0.319 (inactive)	0.0484	0.884	0.802	-0.0953
[N-]=[N+]=NCc1ccccc1C[C@]1(C(=O)O)N=C(c2ccc(OCCCO)cc2)O[C@H]1c1ccccc1	0.32	0.474	-0.0184	0.39	0.0892	1.09	0.976	-2.33 (inactive)	0.219	-0.261	1.01	-0.143 (inactive)	-0.305 (inactive)	-1.36 (inactive)	1.86	0.279 (inactive)	-0.0221	-0.985	0.204	-0.232
COc1ccc(C#Cc2ccc3c(c2)[C@]2(C(=O)N3)[C@H](C(=O)NC[C@H](O)c3ccccc3)[C@H]3C(=O)O[C@H](c4ccccc4)[C@H](c4ccccc4)N3[C@@H]2c2ccccc2OCCO)cc1	-0.185	0.324	0.0128	0.688	1.29	1.56	1.19	0.162 (inactive)	0.653	-0.0994	1.54	2.23 (inactive)	2.01 (inactive)	4.39 (inactive)	2.94	0.413 (inactive)	0.0179	1.4	1.06	-0.0192
COc1ccc(CCN2C(=O)[C@@]3(Cc4ccccc42)c2ccccc2C(=O)N(Cc2ccccc2Cl)[C@H]3c2ccc(CO)cc2)cc1	0.451	-0.73	-0.0744	-0.249	-0.13	-0.221	0.834	-0.236 (inactive)	-0.285	-0.0994	1.34	-0.411 (inactive)	-1.51 (inactive)	-1.24 (inactive)	0.494	0.169 (inactive)	-0.126	-1.05	-0.981	-0.169
C=CC[C@@]1(C(=O)O)N=C(c2ccc(OCCCO)cc2)O[C@@H]1c1ccccc1N=[N+]=[N-]	1.44	-0.0147	-0.0112	0.484	0.0707	0.915	1.07	4.25 (inactive)	0.965	0.421	1.23	0.0908 (inactive)	-0.594 (inactive)	-1.46 (inactive)	3.24	0.0672 (inactive)	0.23	-0.203	-0.231	-0.0225
COCCOC(=O)N1C(=O)[C@@]2(c3cc(C#CCCO)ccc31)[C@H](C(=O)NC[C@H](O)c1ccccc1)[C@H]1C(=O)O[C@H](c3ccccc3)[C@H](c3ccccc3)N1[C@@H]2c1ccc(O)cc1	-0.221	0.464	-0.0058	0.627	0.026	1.48	1.21	-1.04 (inactive)	0.0399	-0.134	0.66	1.22 (inactive)	0.572 (inactive)	1.68 (inactive)	2.35	0.856 (inactive)	-0.0862	1.7	0.459	-0.137
O=c1cccc(CCc2ccccc2)o1	-0.587	-0.322	-0.0909	0.0466	-0.321	0.93	1.16	1.17 (inactive)	-0.104	0.0251	1.08	-0.951 (inactive)	-2.06 (inactive)	0.102 (inactive)	1.8	-0.97 (inactive)	-0.117	0.491	0.621	-0.171
C=CC(=C)C1=CCO[C@@H]1[C@H]1CCCN1S(=O)(=O)c1ccccc1[N+](=O)[O-]	-0.552	0.162	-0.0716	0.138	1.07	0.832	1.01	-0.788 (inactive)	0.358	-0.271	0.921	-0.358 (inactive)	0.131 (inactive)	-0.184 (inactive)	0.86	0.301 (inactive)	-0.0416	0.35	1.11	-0.115
C=C[C@@H](COC(C)=O)N(Cc1ccc([N+](=O)[O-])cc1)S(=O)(=O)c1ccc(Br)cc1	0.381	-0.339	0.0258	0.642	1.1	0.668	1.12	-1.5 (inactive)	0.804	-0.21	0.876	-0.0928 (inactive)	-1.26 (inactive)	3.93 (inactive)	1.25	2.1 (inactive)	0.157	-0.0608	0.733	0.158
CC(C)(C)OC(=O)CC[C@@]1(C(=O)O)N=C(c2ccc(OCCCO)cc2)O[C@@H]1c1ccccc1N=[N+]=[N-]	1.09	1.56	0.0918	1.11	0.984	1	1.15	6.94 (inactive)	0.457	-0.277	1.15	0.949 (inactive)	0.419 (inactive)	-0.286 (inactive)	2.15	0.484 (inactive)	0.553	-0.569	0.104	0.325
COc1cc2c(cc1O)C(C)N(Cc1cccc(OC(F)(F)F)c1)CC2 (stereo not given)	0.067	-0.142	0.139	0.953	1.23	2.13	1.47	0.734 (inactive)	0.226	-0.205	1.42	-0.167 (inactive)	-2.4 (inactive)	-1.09 (inactive)	3.02	-1.26 (inactive)	-0.0719	0.205	0.76	-0.0697
O=C1OCCC=C[C@H]2OC34C=CCN(Cc5ccccc5)C(=O)[C@H]3N(CCCO)C(=O)[C@@H]4C12 (stereo not given in full)	-0.274	0.0519	-0.116	-0.479	-0.747	-0.555	0.187	-0.138 (inactive)	-0.327	-0.0003	-0.595	0.252 (inactive)	-0.206 (inactive)	-1.54 (inactive)	0.549	2.79 (inactive)	-0.0807	-0.335	-0.278	-0.175
COCCOC(=O)N1C(=O)[C@@]2(c3cc(C#CCNC(N)=O)ccc31)[C@H](c1ccc(O)cc1)N1[C@H](c3ccccc3)[C@H](c3ccccc3)OC(=O)[C@H]1[C@@H]2C(=O)NC[C@H](O)c1ccccc1	0.134	1.16	0.109	0.846	1.01	0.743	0.866	-0.463 (inactive)	1.55	0.127	1.55	0.71 (inactive)	1.2 (inactive)	0.611 (inactive)	1.62	-0.675 (inactive)	0.434	0.664	1.06	0.0586
CC(=O)C1=CCC(c2ccccc2)N(S(=O)(=O)c2ccc(C)cc2)C1 (stereo not given)	0.174	0.453	0.0592	0.679	0.691	0.628	1.23	-2.72 (inactive)	0.57	-0.0142	1.53	-1.31 (inactive)	0.888 (inactive)	4.92 (inactive)	2.6	-1.03 (inactive)	-0.0118	0.229	0.821	-0.039
COC(=O)C[C@H]1O[C@]2(C(=O)N(Cc3ccccc3)c3ccc(NC(C)=O)cc32)[C@@H](C)[C@@H]1[Si](C)(C)c1ccc(OC)cc1	-0.383	-0.148	-0.0543	0.489	1.12	0.264	0.882	-1.98 (inactive)	0.113	-0.273	0.994	0.747 (inactive)	0.19 (inactive)	2.53 (inactive)	1.56	0.0208 (inactive)	-0.082	1.09	1.14	-0.108
CCCCC(CC)C(O)C1C=CC2C(=O)N(c3ccccc3)C(=O)C2N1Nc1ccccc1 (stereo not given)	0.0807	0.34	0.0472	0.698	1.46	0.796	1.06	-0.274 (inactive)	1.1	-0.0618	0.527	0.549 (inactive)	0.645 (inactive)	0.804 (inactive)	2.94	-1.54 (inactive)	0.0319	-0.0087	1.11	0.0276
Cc1ccc(S[C@]2(C(=O)NCC(C)C)CC(=O)N(Cc3ccccc3Cl)[C@@H]2c2ccc(CO)cc2)cc1	1.27	-0.48	-0.151	-0.584	-1.36	-0.612	-0.232	-2.55 (inactive)	-0.982	-0.284	-0.446	-0.259 (inactive)	-0.751 (inactive)	-0.0993 (inactive)	0.294	-0.0077 (inactive)	-0.0216	-1.98	-1.5	-0.228
N[C@@H](Cc1ccccc1)Cn1cc(-c2ccccc2)nn1	0.407	0.556	-0.0613	-0.161	0.0615	0.429	0.198	0.874 (inactive)	0.746	-0.186	0.043	-0.814 (inactive)	-2.18 (inactive)	0.371 (inactive)	0.196	-3 (inactive)	0.323	-0.0062	-0.0488	-0.0549
